Activity calls are given as the source filed them.
Legend:
[1] = system: PRMT1 (protein arginine N-methyltransferase 1); assay: small molecules binding arginine methyltransferase PRMT1 – biochemical, small-molecule microarray, 635 nm fluorescence, primary screen (AID 1088); settings: higher = more signal;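 further: binding of Prmt1 protein to compounds spotted on small-molecule microarray slides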
[2] = growth effects on S. cerevisiae YJM789 – YJM789 clinical isolate, OD600, 24 h, basal, primary screen (AID 1089); settings: higher = more signal, called active from +8 up or from −8 down;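 further: growth of clinical yeast isolate S. cerevisiae YJM 789 seeded 1000 cells per well; test concentration not given here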
[3] = S. pombe growth modifiers, basal conditions – strain 972, OD600, 24 h, no modulator, primary screen (AID 1090);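 further: basal condition with compound alone and no growth modifier present; test concentration not given here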; settings: S. pombe 972 growth, higher = more signal, called active from +8 up or from −8 down
[4] = budding yeast growth modifiers under rapamycin – strain BY4716, OD600, 96 h, primary screen (AID 1091); further: test concentration not given here; settings: S. cerevisiae BY4716 + rapamycin, higher = more signal, called active from +8 up or from −8 down
[5] = biological target: Torsin-1A-interacting protein 2 (Homo sapiens) (UniProt Q8NFQ8); assay: small molecules binding lysate-expressed LULL1 – cell lysate, human LULL1 lysate, 635/667 nm fluorescence, primary screen (AID 1092); settings: small-molecule microarray, hLULL1 lysate binding, 635 nm fluorescence; higher = more signal;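 further: probe is lysate of COS7 cells overexpressing human LULL1; score merges per-feature 667 nm fluorescence with signal-to-noise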
[6] = optical density change of DRC41 E. coli – strain DRC41, OD650, 24 h, E. coli filamentation project, primary screen (AID 1093);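 further: MC1000 strain lacking acrAB efflux and sulA so SOS filamentation is blocked; test concentration not given here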; settings: E. coli DRC41 growth, higher = more signal, called active from +8 up or from −8 down
[7] = probe aLefty2 binding to arrayed compounds – biochemical, biotinylated probe, 635/667 nm fluorescence, primary screen (AID 1094); settings: small-molecule microarray, higher = more signal;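 further: score merges spot fluorescence near 667 nm with spot signal-to-noise ratio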
[8] = system: Noggin (protein binding on small-molecule microarray); assay: small molecules binding Noggin protein – biochemical, 635/667 nm fluorescence, primary screen (AID 1095); settings: 635 nm fluorescence, higher = more signal;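 further: score merges 667 nm feature fluorescence with signal to noise over triplicate slides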
[9] = biological target: Neurogenic locus notch homolog protein 3 (Homo sapiens) (UniProt Q9UM47); assay: small molecules binding NOTCH3 protein – biochemical, 635/667 nm fluorescence, primary screen (AID 1096); settings: small-molecule microarray, 635 nm fluorescence, higher = more signal
[10] = probe aEGFR binding to arrayed compounds – biochemical, biotinylated probe, 635/667 nm fluorescence, primary screen (AID 1097); settings: small-molecule microarray, higher = more signal;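 further: probe is a biotinylated anti-EGFR antibody binding compounds printed on slides; score combines fluorescence near 667 nm and signal to noise of each spot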
[11] = system: Plasmodium falciparum Sir2 (PF13_0152, Sir2A); assay: Plasmodium falciparum Sir2A binding compounds – biochemical, small-molecule microarray, 635 nm fluorescence, primary screen (AID 1098); settings: fluorescence 635 nm, higher = more signal;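 further: score merges spot fluorescence intensity with its signal-to-noise ratio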
[12] = probe aDKK1 binding to arrayed compounds – biochemical, biotinylated probe, 635/667 nm fluorescence, primary screen (AID 1099); settings: small-molecule microarray, higher = more signal;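 further: score merges 667nm spot fluorescence with signal to noise across triplicate slides; reference of the scale not given here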
[13] = probe aCHRDL2 binding to arrayed compounds – biochemical, biotinylated probe, 635/667 nm fluorescence, primary screen (AID 1100); settings: small-molecule microarray, higher = more signal
[14] = change in splice reporter luminescence, either direction, cell-based, HEK293, spliceosome inhibition project, primary screen (AID 1101); settings: HEK293 splicing luciferase reporter, 24 h, higher = more signal, called active from +8 up or from −8 down;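 further: HEK293 cells carrying a splicing-competent luciferase reporter gene; test concentration not given here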
[15] = biological target: Fibroblast growth factor 10 (Homo sapiens) (UniProt O15520); assay: compounds binding fibroblast growth factor 10 – biochemical, small-molecule microarray, 635 nm fluorescence, primary screen (AID 1102); settings: FGF10 binding, fluorescence 635 nm, higher = more signal
[16] = system: glycogen synthase kinase-3 (GSK3A per assay name; protocol says GSK3B); assay: compounds binding glycogen synthase kinase-3 – biochemical, small-molecule microarray, 635 nm fluorescence, GSK3A, primary screen (AID 1103); settings: fluorescence 635 nm, higher = more signal; further: the record names both GSK3A and GSK3B
[17] = biological target: Epidermal growth factor receptor (Homo sapiens) (UniProt P00533); assay: compounds binding epidermal growth factor receptor – biochemical, small-molecule microarray, 635 nm fluorescence, primary screen (AID 1104); settings: EGFR binding, higher = more signal;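 further: score merges 667 nm emission intensity with spot signal to noise over triplicate slides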
[18] = biological target: Follistatin-related protein 3 (Homo sapiens) (UniProt O95633); assay: compounds binding follistatin-related protein 3 – biochemical, small-molecule microarray, 635 nm fluorescence, primary screen (AID 1105); settings: FSTL3 binding, higher = more signal;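 further: score merges emission near 667 nm and signal to noise per printed spot across three slides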
[19] = biological target: Dickkopf-related protein 1 (Homo sapiens) (UniProt O94907); assay: small molecules binding DKK1 protein – biochemical, small-molecule microarray, 635 nm fluorescence scan, primary screen (AID 1106); settings: higher = more signal;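 further: score merges emission near 667 nm with signal to noise over three replicate slides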
[20] = system: Inhibin beta A chain (activin A); assay: small molecules binding activin A – biochemical, small-molecule microarray, 635 nm fluorescence scan, primary screen (AID 1107); settings: INHBA, higher = more signal;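 further: mouse activin A protein probed at 4.33 µg/mL on printed slides; score merges bound-protein fluorescence near 667 nm with spot signal-to-noise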

Follistatin-related protein 3 (Homo sapiens), sequence (O95633 whole entry, looked up): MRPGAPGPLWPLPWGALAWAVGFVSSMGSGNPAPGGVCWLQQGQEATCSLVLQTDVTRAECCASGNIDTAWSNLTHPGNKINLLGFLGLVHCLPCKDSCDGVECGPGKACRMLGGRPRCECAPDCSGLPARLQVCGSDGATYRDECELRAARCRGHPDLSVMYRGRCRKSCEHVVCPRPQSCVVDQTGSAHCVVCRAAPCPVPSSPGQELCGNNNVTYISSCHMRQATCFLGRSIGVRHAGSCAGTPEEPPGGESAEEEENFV
Torsin-1A-interacting protein 2 (Homo sapiens), sequence (Q8NFQ8 whole entry, looked up): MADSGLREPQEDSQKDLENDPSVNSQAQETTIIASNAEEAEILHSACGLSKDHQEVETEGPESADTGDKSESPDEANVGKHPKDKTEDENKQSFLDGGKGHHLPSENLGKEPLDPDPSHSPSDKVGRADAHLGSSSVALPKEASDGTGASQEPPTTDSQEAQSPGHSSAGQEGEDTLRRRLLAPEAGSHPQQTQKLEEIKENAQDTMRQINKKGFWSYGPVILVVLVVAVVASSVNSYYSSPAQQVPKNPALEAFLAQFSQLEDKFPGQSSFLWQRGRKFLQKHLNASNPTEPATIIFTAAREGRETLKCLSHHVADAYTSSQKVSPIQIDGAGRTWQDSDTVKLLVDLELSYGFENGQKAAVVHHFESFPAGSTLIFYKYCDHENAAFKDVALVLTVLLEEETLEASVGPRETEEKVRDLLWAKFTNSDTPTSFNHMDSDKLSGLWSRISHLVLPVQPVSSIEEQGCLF
Dickkopf-related protein 1 (Homo sapiens), sequence (O94907 whole entry, looked up): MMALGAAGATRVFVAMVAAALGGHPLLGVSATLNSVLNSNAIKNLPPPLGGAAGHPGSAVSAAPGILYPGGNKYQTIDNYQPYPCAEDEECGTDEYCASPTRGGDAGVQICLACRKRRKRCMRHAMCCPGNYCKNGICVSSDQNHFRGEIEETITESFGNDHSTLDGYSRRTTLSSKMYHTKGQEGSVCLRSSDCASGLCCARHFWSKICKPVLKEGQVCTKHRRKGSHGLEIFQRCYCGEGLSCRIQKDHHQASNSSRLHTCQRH
Epidermal growth factor receptor (Homo sapiens), sequence (P00533 whole entry, looked up): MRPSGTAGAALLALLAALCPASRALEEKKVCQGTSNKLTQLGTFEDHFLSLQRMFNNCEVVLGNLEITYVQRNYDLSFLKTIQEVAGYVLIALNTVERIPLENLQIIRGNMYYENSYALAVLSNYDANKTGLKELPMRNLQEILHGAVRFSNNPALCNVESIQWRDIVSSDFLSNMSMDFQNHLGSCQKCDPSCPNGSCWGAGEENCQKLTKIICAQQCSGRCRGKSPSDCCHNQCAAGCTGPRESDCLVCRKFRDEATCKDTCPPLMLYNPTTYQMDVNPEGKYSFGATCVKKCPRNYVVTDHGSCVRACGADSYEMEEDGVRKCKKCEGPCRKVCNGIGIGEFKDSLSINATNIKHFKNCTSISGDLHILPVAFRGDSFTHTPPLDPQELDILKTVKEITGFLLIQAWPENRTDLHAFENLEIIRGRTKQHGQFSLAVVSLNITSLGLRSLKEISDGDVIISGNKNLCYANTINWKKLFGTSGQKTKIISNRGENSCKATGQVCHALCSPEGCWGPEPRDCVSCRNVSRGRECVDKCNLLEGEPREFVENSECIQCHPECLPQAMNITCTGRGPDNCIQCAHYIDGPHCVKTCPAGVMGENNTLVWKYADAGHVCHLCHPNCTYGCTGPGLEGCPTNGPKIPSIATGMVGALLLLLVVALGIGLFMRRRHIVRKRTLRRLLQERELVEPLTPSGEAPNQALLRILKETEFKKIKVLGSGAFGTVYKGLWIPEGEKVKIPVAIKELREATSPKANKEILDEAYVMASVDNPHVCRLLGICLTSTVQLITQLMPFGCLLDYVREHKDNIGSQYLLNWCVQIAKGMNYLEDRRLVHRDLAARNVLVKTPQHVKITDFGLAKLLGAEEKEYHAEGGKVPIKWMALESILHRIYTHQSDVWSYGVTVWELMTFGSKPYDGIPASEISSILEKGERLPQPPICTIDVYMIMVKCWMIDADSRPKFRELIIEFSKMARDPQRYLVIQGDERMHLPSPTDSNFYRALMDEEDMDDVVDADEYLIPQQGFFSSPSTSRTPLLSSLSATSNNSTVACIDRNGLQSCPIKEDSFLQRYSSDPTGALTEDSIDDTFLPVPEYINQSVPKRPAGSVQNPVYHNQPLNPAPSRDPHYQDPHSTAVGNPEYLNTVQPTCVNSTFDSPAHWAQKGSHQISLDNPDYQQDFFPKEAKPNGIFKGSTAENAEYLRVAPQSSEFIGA
Neurogenic locus notch homolog protein 3 (Homo sapiens), sequence (Q9UM47 whole entry, looked up): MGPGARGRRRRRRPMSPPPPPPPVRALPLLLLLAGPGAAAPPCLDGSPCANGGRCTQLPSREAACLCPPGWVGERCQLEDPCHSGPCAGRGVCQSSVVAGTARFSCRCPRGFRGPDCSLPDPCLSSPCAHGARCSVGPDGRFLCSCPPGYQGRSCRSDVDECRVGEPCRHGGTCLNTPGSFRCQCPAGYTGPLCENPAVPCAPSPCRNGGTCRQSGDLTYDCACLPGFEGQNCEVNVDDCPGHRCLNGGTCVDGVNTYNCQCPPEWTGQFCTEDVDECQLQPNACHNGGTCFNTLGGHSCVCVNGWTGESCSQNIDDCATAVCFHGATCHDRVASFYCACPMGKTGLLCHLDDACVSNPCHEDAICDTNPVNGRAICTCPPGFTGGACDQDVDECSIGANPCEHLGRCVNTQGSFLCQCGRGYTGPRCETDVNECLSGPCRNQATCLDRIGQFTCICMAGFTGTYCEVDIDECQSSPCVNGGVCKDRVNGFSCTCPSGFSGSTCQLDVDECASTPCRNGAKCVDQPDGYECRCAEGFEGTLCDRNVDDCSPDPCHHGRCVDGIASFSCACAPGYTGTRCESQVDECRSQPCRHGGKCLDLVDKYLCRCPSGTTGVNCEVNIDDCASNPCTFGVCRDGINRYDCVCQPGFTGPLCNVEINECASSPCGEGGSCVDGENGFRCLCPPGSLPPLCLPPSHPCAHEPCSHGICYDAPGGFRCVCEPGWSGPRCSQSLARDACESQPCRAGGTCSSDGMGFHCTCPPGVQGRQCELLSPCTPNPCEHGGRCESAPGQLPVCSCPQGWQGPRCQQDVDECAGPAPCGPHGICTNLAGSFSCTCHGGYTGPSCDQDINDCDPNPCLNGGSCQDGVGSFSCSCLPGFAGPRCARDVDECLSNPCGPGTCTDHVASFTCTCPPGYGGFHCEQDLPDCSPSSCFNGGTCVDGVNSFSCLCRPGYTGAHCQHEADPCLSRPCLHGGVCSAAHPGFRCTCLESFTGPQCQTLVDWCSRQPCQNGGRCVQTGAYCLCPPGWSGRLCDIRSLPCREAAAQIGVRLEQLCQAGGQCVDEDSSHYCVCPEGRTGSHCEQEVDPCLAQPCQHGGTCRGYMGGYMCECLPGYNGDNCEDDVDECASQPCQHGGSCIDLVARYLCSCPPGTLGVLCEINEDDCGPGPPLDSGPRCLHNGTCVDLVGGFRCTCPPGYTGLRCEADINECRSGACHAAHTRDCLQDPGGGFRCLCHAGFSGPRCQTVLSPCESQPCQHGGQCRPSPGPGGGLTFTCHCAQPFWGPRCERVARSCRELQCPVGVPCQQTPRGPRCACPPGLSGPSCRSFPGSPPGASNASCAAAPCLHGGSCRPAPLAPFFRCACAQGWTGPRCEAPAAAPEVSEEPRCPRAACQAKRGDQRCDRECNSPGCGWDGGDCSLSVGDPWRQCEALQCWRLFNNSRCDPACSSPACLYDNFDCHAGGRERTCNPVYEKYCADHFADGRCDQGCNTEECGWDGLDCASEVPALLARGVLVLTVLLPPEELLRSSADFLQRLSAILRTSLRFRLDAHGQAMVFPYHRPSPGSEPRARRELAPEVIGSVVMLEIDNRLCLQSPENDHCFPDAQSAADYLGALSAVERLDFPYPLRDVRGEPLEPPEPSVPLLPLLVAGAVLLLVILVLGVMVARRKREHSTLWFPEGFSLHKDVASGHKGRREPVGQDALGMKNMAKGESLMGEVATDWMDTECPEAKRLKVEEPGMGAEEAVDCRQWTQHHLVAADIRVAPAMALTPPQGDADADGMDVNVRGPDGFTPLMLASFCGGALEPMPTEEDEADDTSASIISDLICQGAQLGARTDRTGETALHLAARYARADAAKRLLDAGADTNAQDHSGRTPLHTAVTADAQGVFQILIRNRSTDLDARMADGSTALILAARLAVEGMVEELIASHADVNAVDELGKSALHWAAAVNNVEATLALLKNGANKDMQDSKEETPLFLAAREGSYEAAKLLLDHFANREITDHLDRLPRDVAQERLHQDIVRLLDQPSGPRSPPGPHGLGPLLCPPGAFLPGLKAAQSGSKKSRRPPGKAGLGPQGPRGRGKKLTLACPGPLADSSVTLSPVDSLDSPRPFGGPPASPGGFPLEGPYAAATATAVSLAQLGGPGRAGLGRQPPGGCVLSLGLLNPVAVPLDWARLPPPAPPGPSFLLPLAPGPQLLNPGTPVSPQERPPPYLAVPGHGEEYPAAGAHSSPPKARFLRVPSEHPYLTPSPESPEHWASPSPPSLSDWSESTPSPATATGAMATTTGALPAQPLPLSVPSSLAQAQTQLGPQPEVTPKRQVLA
Fibroblast growth factor 10 (Homo sapiens), sequence (O15520 whole entry, looked up): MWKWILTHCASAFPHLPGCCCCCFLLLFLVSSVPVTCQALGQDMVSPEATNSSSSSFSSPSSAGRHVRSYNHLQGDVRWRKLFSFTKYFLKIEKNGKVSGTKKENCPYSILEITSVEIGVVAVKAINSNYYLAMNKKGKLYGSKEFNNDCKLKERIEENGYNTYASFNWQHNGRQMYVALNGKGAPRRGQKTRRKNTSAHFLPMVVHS

| Structure (SMILES) | composite z-score [1] | z-score [2] | z-score [3] | z-score [4] | composite z-score [5] | z-score [6] | composite z-score [7] | composite z-score [8] | composite z-score [9] | composite z-score [10] | composite z-score [11] | composite z-score [12] | composite z-score [13] | z-score [14] | composite z-score [15] | composite z-score [16] | composite z-score [17] | composite z-score [18] | composite z-score [19] | composite z-score [20] |
| --- | --- | --- | --- | --- | --- | --- | --- | --- | --- | --- | --- | --- | --- | --- | --- | --- | --- | --- | --- | --- |
| C=CCC(OC(C)=O)[C@@H]1[C@@H](N(Cc2ccc(-c3ccccc3)cc2)C(=O)Cc2ccc(OC)cc2)c2cc(OCCCO)ccc2N1C(=O)c1ccc(-c2ccccc2)cc1 (stereo not given in full) | -0.0413 | -0.445 (inactive) | -0.512 (inactive) | -0.542 (inactive) | 0.182 | 1.23 (inactive) | 0.152 | -0.0829 | -0.255 | -0.0488 | -0.0063 | 0.073 | 0.31 | -0.757 (inactive) | -0.0097 | -0.15 | -0.332 | -0.0062 | -0.18 | 1.22 |
| C=C(COC)C(=O)CC[C@H](OC(=O)c1ccccc1-c1ccccc1C(=O)O)c1ccc(OCCO)cc1 | 1.55 | -1.73 (inactive) | -0.613 (inactive) | -0.509 (inactive) | 0.75 | 0.802 (inactive) | -0.117 | 1.52 | 0.615 | -0.111 | 1.53 | -0.203 | 0.0518 | 0.287 (inactive) | 1.35 | 0.667 | -0.237 | 1.05 | 0.701 | 1.1 |
| C/C=C/[C@@H](CCn1cc([C@H](O)c2ccccc2)nn1)[Si](C)(C)c1ccc(OC)cc1 | 1.03 | -2.41 (inactive) | -0.143 (inactive) | -0.0906 (inactive) | 1.33 | 1.43 (inactive) | -0.171 | -0.385 | -0.498 | -0.298 | 1.53 | -0.414 | 0.476 | -0.406 (inactive) | -0.71 | -0.507 | -0.849 | -0.748 | -0.0219 | 0.0838 |
| [N-]=[N+]=NCc1ccccc1[C@H]1OC(c2ccc(OCCCO)cc2)=N[C@@]1(Cc1ccccc1)C(N)=O | 1.56 | -0.116 (inactive) | -1.07 (inactive) | -0.443 (inactive) | 3.37 | 0.369 (inactive) | 0.408 | 0.429 | 1.13 | 0.29 | 1.51 | 1.19 | 0.947 | -0.312 (inactive) | 0.923 | 0.644 | -0.43 | 0.546 | -0.952 | 0.669 |
| C[C@H]1ON(c2ccccc2)[C@@H](c2ccccc2)[C@@H]1C(=O)N1C(=O)OC[C@@H]1c1ccccc1 | 0.648 | 0.386 (inactive) | -0.0839 (inactive) | -0.299 (inactive) | 0.352 | -0.0337 (inactive) | -0.159 | 0.743 | 0.848 | -0.0409 | 0.0672 | -0.138 | -0.351 | 0.216 (inactive) | 0.675 | 0.363 | 0.356 | 0.699 | 0.289 | 0.631 |
| CN(C)CCCNC(=O)[C@@]1(Cc2ccccc2I)c2ccccc2C(=O)N(Cc2ccccc2Cl)[C@H]1c1ccc(CO)cc1 | 0.9 | -0.531 (inactive) | -19.8 (active) | -2.99 (inactive) | 2.78 | -1.7 (inactive) | 0.222 | -0.819 | -0.063 | 0.147 | 1.56 | 0.94 | 1.33 | -3.68 (inactive) | 0.247 | 0.122 | -1.4 | -0.509 | -0.83 | 1.03 |
| COCC(=C=CC[C@@H](O)c1ccccc1OCCO)C[C@@H](O)COCc1ccccc1 | 1.23 | -0.893 (inactive) | -1.68 (inactive) | -1.26 (inactive) | 2.62 | 1.73 (inactive) | 0.437 | 1.01 | -0.0082 | 0.0017 | 0.72 | 0.724 | 0.167 | -1.48 (inactive) | 1.21 | 0.732 | -1.19 | -0.268 | -0.466 | 1.24 |
| COCCCNC(=O)[C@]1(Cc2ccccc2)N=C(c2ccc(OCCCO)cc2)O[C@@H]1c1ccccc1N=[N+]=[N-] | 1.56 | -0.499 (inactive) | -0.357 (inactive) | 1.37 (inactive) | 3.16 | 0.49 (inactive) | -0.02 | 1.67 | 1.15 | -0.0238 | 0.816 | 0.346 | 0.879 | -1.51 (inactive) | 1.26 | 1.33 | -0.184 | 0.481 | -0.267 | 0.618 |
| COCCOC(=O)N1C(=O)[C@@]2(c3cc(C#CCNC(N)=O)ccc31)[C@H](C(=O)N1CCCCCCC1)[C@H]1C(=O)O[C@H](c3ccccc3)[C@H](c3ccccc3)N1[C@@H]2c1ccc(OCCO)cc1 | 0.543 | 0.872 (inactive) | 0.642 (inactive) | 3.24 (inactive) | 0.808 | -0.299 (inactive) | 0.239 | 0.616 | 1.07 | 0.0126 | 0.918 | 0.774 | 0.989 | 0.524 (inactive) | 0.544 | 0.211 | 0.588 | 0.762 | 0.0313 | 0.999 |
